# Pf apPOL inh = Pf-apPOL DNA polymerase inhibition; Recombinant Pf-apPOL, molecular beacon fluorescence, 1.5 h; inhibition, % at 10 µM; 0.25% of 210,000 active
# mHTT-CaM PPI inh = mHTT-calmodulin interaction abrogation; P42858; AlphaScreen His-mHTT/GST-CaM binding, luminescence; inhibition, % at 15 µM; 3.6% of 190,000 active; AID 1671202;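 also: 0% = both proteins with DMSO and 100% = one protein alone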
# Target sequence (P42858 whole entry, looked up, stated change not applied): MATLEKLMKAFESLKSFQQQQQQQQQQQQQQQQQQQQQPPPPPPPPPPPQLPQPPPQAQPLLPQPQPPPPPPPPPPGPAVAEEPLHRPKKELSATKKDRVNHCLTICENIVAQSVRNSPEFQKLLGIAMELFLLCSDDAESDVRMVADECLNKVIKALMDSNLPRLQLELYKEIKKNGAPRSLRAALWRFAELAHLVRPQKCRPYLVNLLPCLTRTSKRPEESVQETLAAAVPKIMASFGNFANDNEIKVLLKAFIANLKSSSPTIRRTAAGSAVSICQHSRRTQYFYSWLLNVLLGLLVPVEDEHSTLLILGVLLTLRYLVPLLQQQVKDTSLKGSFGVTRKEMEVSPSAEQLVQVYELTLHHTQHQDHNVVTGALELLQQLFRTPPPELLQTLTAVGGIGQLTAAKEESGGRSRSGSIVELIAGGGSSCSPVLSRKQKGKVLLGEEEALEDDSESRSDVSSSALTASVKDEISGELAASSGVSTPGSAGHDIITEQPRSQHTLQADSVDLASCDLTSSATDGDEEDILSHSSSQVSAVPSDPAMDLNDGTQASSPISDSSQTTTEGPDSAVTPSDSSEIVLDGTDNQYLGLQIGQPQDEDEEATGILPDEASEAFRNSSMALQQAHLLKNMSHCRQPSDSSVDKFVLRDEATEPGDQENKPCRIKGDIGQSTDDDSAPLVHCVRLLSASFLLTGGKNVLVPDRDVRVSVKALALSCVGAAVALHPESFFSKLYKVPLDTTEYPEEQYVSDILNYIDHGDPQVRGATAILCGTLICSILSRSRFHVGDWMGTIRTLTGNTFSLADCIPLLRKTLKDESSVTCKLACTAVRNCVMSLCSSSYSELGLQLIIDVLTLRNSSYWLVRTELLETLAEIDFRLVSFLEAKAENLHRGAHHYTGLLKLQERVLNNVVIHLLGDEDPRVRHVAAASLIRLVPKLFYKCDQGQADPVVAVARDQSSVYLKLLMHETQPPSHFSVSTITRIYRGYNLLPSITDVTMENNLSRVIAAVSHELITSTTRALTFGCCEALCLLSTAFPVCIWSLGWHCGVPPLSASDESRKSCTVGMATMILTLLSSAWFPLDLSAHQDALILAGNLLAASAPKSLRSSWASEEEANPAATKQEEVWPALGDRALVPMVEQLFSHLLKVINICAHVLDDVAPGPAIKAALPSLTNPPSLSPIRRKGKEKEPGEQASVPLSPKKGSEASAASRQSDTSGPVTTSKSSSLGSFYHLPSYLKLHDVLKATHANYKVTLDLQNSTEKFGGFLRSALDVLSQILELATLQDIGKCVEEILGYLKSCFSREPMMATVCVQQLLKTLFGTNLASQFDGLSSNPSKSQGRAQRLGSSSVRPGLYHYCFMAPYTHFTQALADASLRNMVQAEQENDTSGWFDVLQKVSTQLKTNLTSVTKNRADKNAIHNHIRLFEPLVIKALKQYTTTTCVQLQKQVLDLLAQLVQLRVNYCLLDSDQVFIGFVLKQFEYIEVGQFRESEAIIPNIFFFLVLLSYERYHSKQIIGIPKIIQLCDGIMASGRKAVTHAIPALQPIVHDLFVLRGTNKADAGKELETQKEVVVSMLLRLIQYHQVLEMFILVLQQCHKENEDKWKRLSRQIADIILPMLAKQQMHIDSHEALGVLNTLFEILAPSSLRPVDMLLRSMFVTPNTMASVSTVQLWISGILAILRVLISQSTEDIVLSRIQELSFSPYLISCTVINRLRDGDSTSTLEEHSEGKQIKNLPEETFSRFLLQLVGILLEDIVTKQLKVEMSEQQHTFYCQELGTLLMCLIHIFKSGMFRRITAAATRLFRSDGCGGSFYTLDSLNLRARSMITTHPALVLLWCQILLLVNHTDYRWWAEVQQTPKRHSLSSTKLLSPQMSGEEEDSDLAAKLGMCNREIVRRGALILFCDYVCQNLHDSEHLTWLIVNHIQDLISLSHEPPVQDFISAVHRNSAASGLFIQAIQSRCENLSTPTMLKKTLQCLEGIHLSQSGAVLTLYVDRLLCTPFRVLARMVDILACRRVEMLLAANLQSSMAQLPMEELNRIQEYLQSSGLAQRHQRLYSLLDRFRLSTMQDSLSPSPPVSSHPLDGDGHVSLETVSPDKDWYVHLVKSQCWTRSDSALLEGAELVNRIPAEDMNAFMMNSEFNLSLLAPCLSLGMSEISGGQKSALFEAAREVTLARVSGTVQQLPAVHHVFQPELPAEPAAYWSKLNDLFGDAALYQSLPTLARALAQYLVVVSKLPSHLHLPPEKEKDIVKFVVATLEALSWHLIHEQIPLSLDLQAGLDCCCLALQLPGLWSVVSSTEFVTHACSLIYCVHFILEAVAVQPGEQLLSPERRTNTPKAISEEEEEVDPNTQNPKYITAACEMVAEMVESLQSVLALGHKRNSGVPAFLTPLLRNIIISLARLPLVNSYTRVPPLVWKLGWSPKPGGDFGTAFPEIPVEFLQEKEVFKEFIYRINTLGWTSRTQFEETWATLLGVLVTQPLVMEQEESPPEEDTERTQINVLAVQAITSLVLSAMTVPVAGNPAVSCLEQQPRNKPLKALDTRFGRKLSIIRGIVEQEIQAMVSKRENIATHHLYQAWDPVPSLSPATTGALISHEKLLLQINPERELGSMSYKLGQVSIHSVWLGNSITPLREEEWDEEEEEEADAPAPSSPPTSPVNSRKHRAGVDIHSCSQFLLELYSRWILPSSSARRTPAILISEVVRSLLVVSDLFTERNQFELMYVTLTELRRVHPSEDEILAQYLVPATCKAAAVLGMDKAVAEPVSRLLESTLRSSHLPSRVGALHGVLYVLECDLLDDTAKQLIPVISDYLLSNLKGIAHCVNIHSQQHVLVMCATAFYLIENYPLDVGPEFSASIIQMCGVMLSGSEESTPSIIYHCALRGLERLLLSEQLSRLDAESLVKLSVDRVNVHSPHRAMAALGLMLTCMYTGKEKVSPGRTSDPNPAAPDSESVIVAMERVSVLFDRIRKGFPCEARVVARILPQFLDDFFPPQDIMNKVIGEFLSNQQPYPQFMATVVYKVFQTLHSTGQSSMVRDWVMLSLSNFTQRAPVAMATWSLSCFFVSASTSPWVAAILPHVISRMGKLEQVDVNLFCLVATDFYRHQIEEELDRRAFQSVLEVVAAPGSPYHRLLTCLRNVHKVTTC
# Starred values were filed as active, the others as inactive; i = inactive; . = no result shown. Only a selection was taken, and hits are over-represented in it overall. Rule as the data show it: active = inhibition above about 50%; inactive = the rest.
SMILES,Pf apPOL inh,mHTT-CaM PPI inh
Cc1cc(C(=O)Nc2nnc(-c3cccs3)o2)no1,7,-1
COc1ccc(C2CC(c3ccccc3O)=NC3(CCN(C(C)C)CC3)N2)cc1OC (stereo unspecified),-7,38
C=CCN1C(=O)C(O)(CC(=O)c2ccc3c(c2)CCCC3)c2ccccc21 (stereo unspecified),2,57*
COc1cccc(C(=O)Oc2cc(C)[nH]c(=O)c2[N+](=O)[O-])c1OC,-8,7
CC1=NOC(=O)/C1=C/c1ccccc1OCc1ccccc1F,-1,20
CCCN(CCC)CN1C(=O)S/C(=C\c2ccc(OCC)c(OC)c2)C1=O,-6,3
O=C(Nc1ccc2c(c1)OCO2)O[C@@H]1C[C@H]2C[C@@H]1[C@H]1CCCCN1[C@H]2Cc1ccccc1,0,31
CCOc1cc(/C=C2\NC(=O)NC2=O)cc(Cl)c1OCc1ccccc1F,-2,68*
O=C(Nc1ccccc1F)N1CCC2(CC1)Nc1ccccc1-n1cccc12,-3,50*
CC1=NN(c2ccccc2)C(=O)/C1=C/c1ccc(-c2ccc([N+](=O)[O-])cc2C)o1,-9,1
Cc1ccc(NC(=O)CN2CCc3ccccc3C2C(=O)N2CCCC2)cc1Cl (stereo unspecified),-4,64*
CC(C)CC(=O)N1CCc2c(c(C(=O)NCc3ccccc3)nn2C)C1,-7,18
CN(CC(=O)NCCC1=CCCCC1)S(=O)(=O)c1ccc2[nH]c3c(c2c1)CCCC3,-10,63*
COc1cc(/C=C2/SC(=Nc3ccccc3)NC2=O)ccc1OCC#N,-16,54*
CN(C)c1nc2cc(C(=O)NCC3CC3)sc2n1-c1ccccc1,1,7
COc1ccc(-c2ccc(C(=O)N3CCc4ccccc4C3)s2)c(OC)c1OC,-5,83*
Cc1ccc(O)c(C(=O)CC(=O)c2cccc(F)c2)c1,-2,43
Cc1nc(C(=O)Nc2ccc(Oc3ccccc3)cc2)c(C)n1C1CCN(C)CC1,-6,82*
O=C1CCCC2=C1C(c1ccc(Br)cc1)n1nc(-c3ccco3)nc1N2 (stereo unspecified),1,84*
O=C(c1c[nH]c2ccccc12)N1CCC2(CC1)NC(=O)N(Cc1ccccc1)C2=O,2,62*
COc1ccc(-c2[nH]ncc2Oc2ccc(Cl)cc2)c(O)c1,-4,66*
N#Cc1c(SCC(=O)NC23CC4CC(CC(C4)C2)C3)sc2c(O)cc(=O)[nH]c12,.,10
C/C(=N\NC(N)=S)c1cccs1,.,i
O=S(=O)(Cc1ccccc1)Nc1nc2ccccc2s1,3,0
O=C(Nc1ccccc1)N1CCC(n2c(-c3ccoc3)nc3cccnc32)C1 (stereo unspecified),0,1
SMILES,Pf apPOL inh,mHTT-CaM PPI inh
O=C(O)c1cccc(S(=O)(=O)N2CCCCCC2)c1,-3,-15
COc1cc(C2Oc3ccccc3C=C2[N+](=O)[O-])ccc1OCc1ccccc1 (stereo unspecified),-3,37
CCOC(CCn1c(SCC(=O)NCCOC)nc2ccccc2c1=O)OCC,-2,-1
CC1CCN(Cc2cc([N+](=O)[O-])c(O)c3ncccc23)CC1,-89,100*
COc1ccc(-c2noc(C3CCN(CC(=O)Nc4cc(F)ccc4Cl)CC3)n2)cc1,-4,-9
Fc1cccc(CN2CCc3nc(N4CCN(c5ccccn5)CC4)ncc3C2)c1F,-7,29
CC(C)C1C(=O)N(Cc2cn(Cc3ccco3)nn2)CCS(=O)(=O)N1Cc1ccc(-c2ccc(Cl)cc2)cc1 (stereo unspecified),-14,50
COc1ccc(CN2CCc3nc(Nc4ccc5c(c4)OCCO5)ncc3C2)cc1OC,1,37
O=[N+]([O-])c1cccc(Nc2nc(-c3ccccn3)cs2)c1,-3,48
CCOc1ccc(CN2CCc3nc(Nc4ccccc4OC)ncc3C2)cc1OC,-2,18
COc1ccc(-c2cc(C(F)(F)F)n3ncc(C(=O)N4CCCCC4)c3n2)cc1OC,-4,0
CCc1ccc(S(=O)(=O)N=C2C=CC(=O)C=C2)cc1,-2,48
O=C(C=Cc1ccc2ccccc2n1)c1cccc(O)c1,-16,7
COc1ccc(Br)cc1/C=C1/C(=O)N(c2cccc(Cl)c2)N=C1C,4,8
CCc1cccc(N2C=C(C(=O)N3CCCCC3)S(=O)(=O)c3ccccc32)c1,0,4
O=C(CSc1cn(Cc2ccc(F)cc2)c2ccccc12)N1CCCCC1,3,31
CCOc1ccc2c(=O)c(-c3ccccc3OC)coc2c1,-6,2
Cc1cccc(N2CCN(C(=O)/C=C3\Sc4ccccc4NC3=O)CC2C)c1 (stereo unspecified),4,28
CCOc1ccc(CC(=O)Nc2ccc3cn[nH]c3c2)cc1,-10,-5
Cc1ccnc(NC(=O)c2ccc(C(=O)Nc3cc(C)ccn3)cc2)c1,4,7
Cc1cc2cc(CNC(=O)Cc3ccc(F)cc3)ccc2n1C,-26,56*
COc1ccc(-c2nc3sc(CCNC(=O)C(=O)Nc4cccc(C)c4)c(C)n3n2)cc1,0,6
CC1(C)CC(=O)C2=C(C1)c1c(ccc3ncccc13)NC2c1ccccc1 (stereo unspecified),-1,19
Cc1nc2c(c(N(C)CCc3c(C)nn(C)c3C)n1)CCC2,-2,-6
COc1ccc(C2CC(c3ccc(-c4ccccc4)cc3)Nc3nnnn32)cc1 (stereo unspecified),-7,64*
SMILES,Pf apPOL inh,mHTT-CaM PPI inh
CCCCC(=O)NC(c1ccc(C)cc1)c1ccc2cccnc2c1O (stereo unspecified),1,100*
Cc1ccc(C(=O)N2CCC(n3nc(-c4ccsc4)ccc3=O)CC2)s1,-4,100*
COc1ccc(N/C(C)=C(\C#N)C(N)=O)cc1,1,-5
O=C(CSc1ncccn1)Nc1nccs1,-1,-17
Cc1ccc(N=C2NC(=O)/C(=C/c3ccco3)S2)cc1,-3,69*
Nc1nc(SCC(=O)Nc2nonc2-n2cccc2)n[nH]1,.,8
O=C1CCCC2=C1C(c1ccc(Cl)cc1)C1C(=O)c3ccccc3C1=N2 (stereo unspecified),11,66*
CCn1cnc2ccc(-c3noc(CCc4c[nH]c5ccccc45)n3)cc21,-3,100*
COc1cc(OC)c2ccc(=O)oc2c1C(CC(=O)N1CCN(c2ccccc2)CC1)c1ccc2c(c1)OCO2 (stereo unspecified),-4,70*
CCN(CC)c1ncc2c(n1)CCC(C(=O)N1CCCCC1C)C2 (stereo unspecified),-2,4
COc1cc(O)c(C(CCN2CCCCC2)c2ccc(N(C)C)cc2)c(OC)c1 (stereo unspecified),-7,30
Clc1cccc(CN2CCc3nc(N4CCN(c5ccccc5)CC4)ncc3C2)c1,2,25
O=C(Nc1ccc(F)c(Cl)c1)c1ccccc1[N+](=O)[O-],-2,-6
Oc1ccc(N2Cc3ccccc3C2)cc1,-8,100*
CC(=O)N(C1=C(N2CCCCC2)C(=O)c2ccccc2C1=O)c1cccc(Cl)c1,3,76*
O=C(CSc1cn(Cc2ccc(F)cc2)c2ccccc12)N1CCCCCC1,-8,70*
NC(N)=Nc1nc2ccccc2s1,-1,-5
NNc1nc2ccccc2s1,-4,86*
COc1ccc(CCC(=O)NCC(c2ccco2)N2CCc3ccccc3C2)cc1 (stereo unspecified),-9,-2
NC(=O)Cc1nc2ccccc2[nH]1,97*,-5
O=C(NCc1ccccn1)C(=O)NC1CCCCCC1,-8,-7
CCNC(=O)c1nc2cc(C)c(C)cc2n(C)c1=O,-1,30

# Screens (PubChem)
